Reference: the supplement of paper PMC11732987, “Enantioselective OTUD7B fragment discovery through chemoproteomics screening and high-throughput optimisation” (Communications Chemistry, 2025)

Columns and labels:
Experiment in all cases: log2 ratio of Biotin-Ahx-Ub-VS probe labelling (fragment/DMSO); higher = less target engagement (more negative = stronger competition), active = hit call of the paper (q ≤ 0.05, log2 ratio ≤ -1)
Details in all cases: compound concentration: 200 uM; treatment time: 3 h
[1] = molecular target: T1, USP19 (UniProt O94966)
T1 sequence (whole entry): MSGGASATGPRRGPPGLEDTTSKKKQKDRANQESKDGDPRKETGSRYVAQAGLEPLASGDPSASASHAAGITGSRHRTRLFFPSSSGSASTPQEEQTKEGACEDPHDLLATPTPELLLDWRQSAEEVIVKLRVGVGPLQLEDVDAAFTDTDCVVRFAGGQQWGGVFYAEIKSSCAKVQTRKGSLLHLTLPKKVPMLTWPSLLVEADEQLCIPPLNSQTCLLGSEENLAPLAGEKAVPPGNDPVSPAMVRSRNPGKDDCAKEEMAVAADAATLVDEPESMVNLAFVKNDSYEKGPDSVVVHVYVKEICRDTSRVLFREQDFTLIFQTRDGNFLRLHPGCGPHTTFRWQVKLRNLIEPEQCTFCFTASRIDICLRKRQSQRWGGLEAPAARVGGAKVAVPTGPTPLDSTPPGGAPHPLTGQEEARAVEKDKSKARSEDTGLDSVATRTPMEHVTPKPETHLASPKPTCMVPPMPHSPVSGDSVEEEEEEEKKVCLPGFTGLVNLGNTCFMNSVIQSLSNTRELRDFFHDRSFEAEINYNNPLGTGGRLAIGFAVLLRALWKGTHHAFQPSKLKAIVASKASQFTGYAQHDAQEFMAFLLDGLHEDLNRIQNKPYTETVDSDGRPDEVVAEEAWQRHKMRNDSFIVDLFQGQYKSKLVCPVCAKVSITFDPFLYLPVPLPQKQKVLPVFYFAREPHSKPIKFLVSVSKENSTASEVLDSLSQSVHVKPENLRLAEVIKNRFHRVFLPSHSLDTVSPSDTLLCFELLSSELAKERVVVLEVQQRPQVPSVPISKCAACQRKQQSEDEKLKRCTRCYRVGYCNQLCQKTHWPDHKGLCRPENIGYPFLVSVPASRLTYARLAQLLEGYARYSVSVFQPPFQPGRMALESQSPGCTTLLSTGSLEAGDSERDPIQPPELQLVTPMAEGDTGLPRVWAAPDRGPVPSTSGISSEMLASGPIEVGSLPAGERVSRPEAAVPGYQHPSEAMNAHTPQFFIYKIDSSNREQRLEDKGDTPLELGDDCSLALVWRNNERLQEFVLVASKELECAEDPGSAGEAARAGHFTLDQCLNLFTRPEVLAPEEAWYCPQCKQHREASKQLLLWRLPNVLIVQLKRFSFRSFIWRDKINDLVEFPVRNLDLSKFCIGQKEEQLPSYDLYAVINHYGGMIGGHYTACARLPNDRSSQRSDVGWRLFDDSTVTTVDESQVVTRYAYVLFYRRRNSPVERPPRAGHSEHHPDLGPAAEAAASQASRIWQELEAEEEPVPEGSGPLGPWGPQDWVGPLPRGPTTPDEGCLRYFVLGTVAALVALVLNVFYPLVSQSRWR
Outline: (§1)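 Labelled DUBs from HEK293T lysate were NeutrAvidin-enriched, digested with LysC and trypsin, and run by diaPASEF LC-MS/MS. Before that, each 495 µg sample in Tris/CHAPS/IGEPAL buffer with protease inhibitors was treated in triplicate with fragment at 200 µM or vehicle for 3 h, then with Biotin-Ahx-Ub-VS at 0.5 µM final for 1 h. Values are average log2 ratios of fragment over vehicle by unpaired t-test, based on global-median-normalised Spectronaut label-free quantities from proteins with ≥2 unique peptides.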

[2] = molecular target: T2, USP22 (UniProt Q9UPT9)
T2 sequence (whole entry): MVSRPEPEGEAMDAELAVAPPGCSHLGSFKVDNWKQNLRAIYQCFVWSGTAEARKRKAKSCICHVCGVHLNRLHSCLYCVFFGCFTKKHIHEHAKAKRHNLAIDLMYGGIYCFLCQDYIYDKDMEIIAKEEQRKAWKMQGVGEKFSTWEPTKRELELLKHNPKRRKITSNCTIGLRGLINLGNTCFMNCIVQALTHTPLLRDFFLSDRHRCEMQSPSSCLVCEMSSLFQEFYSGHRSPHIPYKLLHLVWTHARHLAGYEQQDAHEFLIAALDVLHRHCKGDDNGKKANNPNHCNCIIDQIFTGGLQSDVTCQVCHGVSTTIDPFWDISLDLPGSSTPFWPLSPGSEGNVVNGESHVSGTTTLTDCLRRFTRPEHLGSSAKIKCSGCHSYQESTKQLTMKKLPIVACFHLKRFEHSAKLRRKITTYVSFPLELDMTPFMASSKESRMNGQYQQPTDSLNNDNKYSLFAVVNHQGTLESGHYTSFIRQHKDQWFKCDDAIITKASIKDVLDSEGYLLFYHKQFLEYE
Outline: as §1

[3] = molecular target: USP24 (UniProt Q9UPU5)
Outline: as §1

[4] = molecular target: T3, USP25 (UniProt Q9UHP3)
T3 sequence (whole entry): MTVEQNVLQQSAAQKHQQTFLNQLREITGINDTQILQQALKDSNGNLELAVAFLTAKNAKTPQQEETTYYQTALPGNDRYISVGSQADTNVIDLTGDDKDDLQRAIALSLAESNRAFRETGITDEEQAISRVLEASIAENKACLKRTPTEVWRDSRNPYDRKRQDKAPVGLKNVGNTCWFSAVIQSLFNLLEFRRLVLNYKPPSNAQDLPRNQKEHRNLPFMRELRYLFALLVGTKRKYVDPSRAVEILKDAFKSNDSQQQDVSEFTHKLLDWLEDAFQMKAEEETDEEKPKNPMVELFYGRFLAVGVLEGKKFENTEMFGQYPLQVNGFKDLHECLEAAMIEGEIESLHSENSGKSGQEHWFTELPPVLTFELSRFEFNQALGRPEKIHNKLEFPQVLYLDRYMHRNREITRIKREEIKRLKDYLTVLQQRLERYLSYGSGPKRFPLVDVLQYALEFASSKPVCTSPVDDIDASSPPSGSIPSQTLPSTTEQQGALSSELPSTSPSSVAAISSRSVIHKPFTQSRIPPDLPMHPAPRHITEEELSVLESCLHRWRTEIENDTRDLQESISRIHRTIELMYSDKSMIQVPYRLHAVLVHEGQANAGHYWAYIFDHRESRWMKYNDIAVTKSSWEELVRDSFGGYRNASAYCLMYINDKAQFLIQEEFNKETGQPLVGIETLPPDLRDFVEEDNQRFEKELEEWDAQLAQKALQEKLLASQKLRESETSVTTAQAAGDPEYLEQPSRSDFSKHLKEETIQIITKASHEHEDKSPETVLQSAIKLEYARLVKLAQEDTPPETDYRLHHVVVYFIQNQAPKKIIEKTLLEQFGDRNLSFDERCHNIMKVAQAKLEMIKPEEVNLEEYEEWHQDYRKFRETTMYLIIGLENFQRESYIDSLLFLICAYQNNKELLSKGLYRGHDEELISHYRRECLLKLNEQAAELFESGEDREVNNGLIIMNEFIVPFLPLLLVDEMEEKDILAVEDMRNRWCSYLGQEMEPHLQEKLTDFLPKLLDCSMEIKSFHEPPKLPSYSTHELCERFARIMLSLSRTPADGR
Outline: as §1

[5] = molecular target: T4, USP28 (UniProt Q96RU2)
T4 sequence (whole entry): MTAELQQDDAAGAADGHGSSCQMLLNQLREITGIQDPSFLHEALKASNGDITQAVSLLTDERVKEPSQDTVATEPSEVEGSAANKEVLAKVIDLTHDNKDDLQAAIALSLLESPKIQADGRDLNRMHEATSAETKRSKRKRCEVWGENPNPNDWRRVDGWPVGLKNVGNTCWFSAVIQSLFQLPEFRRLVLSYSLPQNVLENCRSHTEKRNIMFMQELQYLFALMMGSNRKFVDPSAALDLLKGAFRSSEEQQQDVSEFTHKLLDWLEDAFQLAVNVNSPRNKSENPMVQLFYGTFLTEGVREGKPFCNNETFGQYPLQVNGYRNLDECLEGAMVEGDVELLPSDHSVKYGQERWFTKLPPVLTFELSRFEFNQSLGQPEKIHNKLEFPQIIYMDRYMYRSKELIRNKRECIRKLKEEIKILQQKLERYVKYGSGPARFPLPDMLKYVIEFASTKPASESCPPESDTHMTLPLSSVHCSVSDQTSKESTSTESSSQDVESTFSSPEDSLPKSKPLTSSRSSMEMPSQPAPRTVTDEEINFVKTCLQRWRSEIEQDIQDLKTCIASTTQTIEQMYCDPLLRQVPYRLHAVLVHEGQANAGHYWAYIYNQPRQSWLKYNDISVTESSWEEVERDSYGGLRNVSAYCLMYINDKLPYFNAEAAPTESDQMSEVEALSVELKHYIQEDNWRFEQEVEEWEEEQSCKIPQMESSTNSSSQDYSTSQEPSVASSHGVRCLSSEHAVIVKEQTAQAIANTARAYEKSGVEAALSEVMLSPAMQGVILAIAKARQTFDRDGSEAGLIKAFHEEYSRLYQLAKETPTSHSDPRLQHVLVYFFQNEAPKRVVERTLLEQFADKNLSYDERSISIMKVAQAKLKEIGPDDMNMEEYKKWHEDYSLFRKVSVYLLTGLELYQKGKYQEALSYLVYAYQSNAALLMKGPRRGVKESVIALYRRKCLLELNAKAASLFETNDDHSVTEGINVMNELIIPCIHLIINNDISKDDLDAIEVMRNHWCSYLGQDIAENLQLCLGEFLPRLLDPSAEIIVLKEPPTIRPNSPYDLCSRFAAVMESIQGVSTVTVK
Outline: as §1

Measured: log2 ratio of Biotin-Ahx-Ub-VS probe labelling

USP24, sequence (Q9UPU5 whole entry): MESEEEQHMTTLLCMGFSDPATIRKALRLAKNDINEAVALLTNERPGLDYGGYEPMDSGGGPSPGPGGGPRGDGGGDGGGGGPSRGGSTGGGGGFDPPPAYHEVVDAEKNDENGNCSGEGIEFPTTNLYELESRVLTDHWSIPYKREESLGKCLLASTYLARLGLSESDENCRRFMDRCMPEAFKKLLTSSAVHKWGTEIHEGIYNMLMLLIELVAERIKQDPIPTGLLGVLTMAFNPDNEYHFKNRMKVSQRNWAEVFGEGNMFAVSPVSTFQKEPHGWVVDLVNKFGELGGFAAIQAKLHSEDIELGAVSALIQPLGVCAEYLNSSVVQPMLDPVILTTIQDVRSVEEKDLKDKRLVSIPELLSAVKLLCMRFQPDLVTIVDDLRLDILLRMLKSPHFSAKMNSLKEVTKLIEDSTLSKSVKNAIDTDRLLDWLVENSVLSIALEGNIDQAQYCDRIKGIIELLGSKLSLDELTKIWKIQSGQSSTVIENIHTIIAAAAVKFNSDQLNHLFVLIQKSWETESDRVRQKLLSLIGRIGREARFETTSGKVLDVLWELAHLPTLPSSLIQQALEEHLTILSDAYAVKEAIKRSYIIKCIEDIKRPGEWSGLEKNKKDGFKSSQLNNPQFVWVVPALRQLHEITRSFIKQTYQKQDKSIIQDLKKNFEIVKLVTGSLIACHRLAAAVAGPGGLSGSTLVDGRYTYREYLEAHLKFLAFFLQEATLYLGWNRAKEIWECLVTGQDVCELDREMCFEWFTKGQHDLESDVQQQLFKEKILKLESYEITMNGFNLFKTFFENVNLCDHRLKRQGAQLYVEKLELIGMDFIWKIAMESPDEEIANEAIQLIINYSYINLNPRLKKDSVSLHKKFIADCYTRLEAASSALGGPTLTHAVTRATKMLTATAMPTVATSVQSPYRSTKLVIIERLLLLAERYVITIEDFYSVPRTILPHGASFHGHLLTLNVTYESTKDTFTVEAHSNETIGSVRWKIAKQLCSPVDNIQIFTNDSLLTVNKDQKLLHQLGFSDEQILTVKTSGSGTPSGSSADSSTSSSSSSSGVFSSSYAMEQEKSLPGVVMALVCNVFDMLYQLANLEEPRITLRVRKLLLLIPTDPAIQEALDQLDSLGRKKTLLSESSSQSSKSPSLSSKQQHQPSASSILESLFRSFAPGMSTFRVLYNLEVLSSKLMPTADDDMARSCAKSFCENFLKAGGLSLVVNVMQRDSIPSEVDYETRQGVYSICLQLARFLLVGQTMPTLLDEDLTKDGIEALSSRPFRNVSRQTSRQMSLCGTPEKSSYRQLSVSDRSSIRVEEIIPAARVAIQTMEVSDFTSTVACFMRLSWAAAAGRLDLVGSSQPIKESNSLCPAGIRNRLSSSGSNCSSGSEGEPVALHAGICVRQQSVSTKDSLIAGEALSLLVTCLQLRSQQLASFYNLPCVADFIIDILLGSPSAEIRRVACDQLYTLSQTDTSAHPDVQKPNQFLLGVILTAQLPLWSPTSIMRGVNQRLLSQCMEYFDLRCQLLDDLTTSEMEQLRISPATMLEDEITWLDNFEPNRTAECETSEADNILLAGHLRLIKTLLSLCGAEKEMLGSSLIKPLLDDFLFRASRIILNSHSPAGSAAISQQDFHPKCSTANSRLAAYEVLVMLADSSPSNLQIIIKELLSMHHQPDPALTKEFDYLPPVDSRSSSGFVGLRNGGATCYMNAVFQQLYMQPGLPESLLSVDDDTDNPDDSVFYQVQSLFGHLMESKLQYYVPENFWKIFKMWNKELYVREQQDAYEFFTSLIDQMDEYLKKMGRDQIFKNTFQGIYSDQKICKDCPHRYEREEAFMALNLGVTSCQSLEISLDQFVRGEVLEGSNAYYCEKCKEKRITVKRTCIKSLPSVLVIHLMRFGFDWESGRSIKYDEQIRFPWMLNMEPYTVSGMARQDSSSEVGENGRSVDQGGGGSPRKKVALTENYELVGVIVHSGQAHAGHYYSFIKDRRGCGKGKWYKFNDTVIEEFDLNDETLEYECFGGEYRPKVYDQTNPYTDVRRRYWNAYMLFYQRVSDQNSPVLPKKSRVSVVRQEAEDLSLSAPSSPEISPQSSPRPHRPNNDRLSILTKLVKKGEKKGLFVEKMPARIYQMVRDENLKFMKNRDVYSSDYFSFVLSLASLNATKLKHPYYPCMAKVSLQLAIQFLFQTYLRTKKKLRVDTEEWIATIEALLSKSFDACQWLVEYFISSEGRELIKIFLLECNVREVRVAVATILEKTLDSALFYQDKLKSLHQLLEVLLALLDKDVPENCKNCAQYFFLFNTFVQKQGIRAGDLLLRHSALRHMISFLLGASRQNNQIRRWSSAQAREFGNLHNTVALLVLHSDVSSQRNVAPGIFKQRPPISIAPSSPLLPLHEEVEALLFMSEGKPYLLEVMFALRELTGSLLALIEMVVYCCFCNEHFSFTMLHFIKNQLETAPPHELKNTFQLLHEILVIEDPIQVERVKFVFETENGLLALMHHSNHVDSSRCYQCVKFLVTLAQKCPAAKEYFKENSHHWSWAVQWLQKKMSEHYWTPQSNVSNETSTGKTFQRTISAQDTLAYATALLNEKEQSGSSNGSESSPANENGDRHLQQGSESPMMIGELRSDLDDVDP

Cl.Cn1nccc1C(NC(=O)CCl)c1ccccc1 (stereo not given)
inactive: [1] -0.0802 | [2] -0.153 | [3] -0.00471 | [4] -0.455 | [5] -0.472
